This is an account of results in PubChem BioAssay (NCATS).

Values without a mark were called inactive. Results filed as inconclusive are left out. The source made the active and inactive calls. Unless noted, the call rests on the fitted dose curve; in most records, active means well fitted curve in the direction sought with a large enough effect; inconclusive means small, poorly fitted or top-dose-only effect, or another doubt; inactive means no such curve, though single readings can be large; an effect the other way counts as inactive or inconclusive.

Test [1] can be described thus: NS1 protein of Zika virus - qHTS assay to identify small molecule inhibitors in human HEK 293 cells (AID 1347053). Further: series mostly up to about 46 µM; nearly all actives have a fitted effect of over 55% in size. The procedure, abridged: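 In this cell-based screen, HEK 293 cultures received compound for one hour before Zika MR766 at MOI = 0.5. NS1 was quantified 24 hours later by TR-FRET, normalized to virus-free wells and infected wells.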
Test [2] has as its target T1, Tyrosine-protein phosphatase non-receptor type substrate 1 (Homo sapiens) + Leukocyte surface antigen CD47 (Homo sapiens) (UniProt P78324+Q08722). Kind of test: CD47-SIRPalpha protein protein interaction - HTRF assay qHTS validation (AID 1347058; active means well fitted curve in the direction sought with a large enough effect in the signal ratio, not every such curve was filed as active; the % refers to the signal ratio; further: series mostly up to about 38 µM). The procedure, abridged: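 Soluble extracellular domains (6His-CD47, Avi-tag-biotinylated SIRPalpha) in PBS pH 7.4 with 0.05% IGEPAL CA-630. Compounds were preincubated 30 min at RT with CD47 and anti-His-Eu, then SIRPalpha and SAV-XL665 were added. TR-FRET 665/615 ratio.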

For test [3], the target named is T1, Tyrosine-protein phosphatase non-receptor type substrate 1 (Homo sapiens) + Leukocyte surface antigen CD47 (Homo sapiens). Kind of test: CD47-SIRPalpha protein protein interaction - Alpha assay qHTS validation (AID 1347059).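 Further: bead proximity luminescence from CD47 binding SIRPalpha after compound preincubation with SIRPalpha.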 Further: potency means the concentration at half of the fitted maximal effect. A digest of the protocol:
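SIRPalpha-biotin 25 nM + cpd, 30 min RT, dark; add CD47-His 12.5 nM, 30 min; add Ni-NTA/SAV beads 10 ug/mL, 30 min; AlphaScreen. Buffer PBS pH 7.4 + 0.05% IGEPAL CA-630. Non-biotinylated SIRPalpha as control inhibitor.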

The target of test [4] is Parathyroid hormone/parathyroid hormone-related peptide receptor (Homo sapiens) (UniProt Q03431). Kind of test: qHTS for PTHR1 Agonists: Optimization Screen against the NCGC LOPAC library (AID 1347079).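 Further: GloSensor cAMP luminescence in HEK-293 GP2 cells expressing human PTHR1 with IBMX.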 A digest of the protocol: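 HEK-293 GP2 cells, PTHR1 + GloSensor cAMP; 3000 cells/well, o/n. Luciferin + IBMX 0.5mM each (stock), 1 hr 37C. Cpd titration, 1 hr 37C. Lum after 15 min RT. Ctrl M-PTH(1-15) top 10uM.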
Parathyroid hormone/parathyroid hormone-related peptide receptor (Homo sapiens), sequence (Q03431 whole entry, looked up): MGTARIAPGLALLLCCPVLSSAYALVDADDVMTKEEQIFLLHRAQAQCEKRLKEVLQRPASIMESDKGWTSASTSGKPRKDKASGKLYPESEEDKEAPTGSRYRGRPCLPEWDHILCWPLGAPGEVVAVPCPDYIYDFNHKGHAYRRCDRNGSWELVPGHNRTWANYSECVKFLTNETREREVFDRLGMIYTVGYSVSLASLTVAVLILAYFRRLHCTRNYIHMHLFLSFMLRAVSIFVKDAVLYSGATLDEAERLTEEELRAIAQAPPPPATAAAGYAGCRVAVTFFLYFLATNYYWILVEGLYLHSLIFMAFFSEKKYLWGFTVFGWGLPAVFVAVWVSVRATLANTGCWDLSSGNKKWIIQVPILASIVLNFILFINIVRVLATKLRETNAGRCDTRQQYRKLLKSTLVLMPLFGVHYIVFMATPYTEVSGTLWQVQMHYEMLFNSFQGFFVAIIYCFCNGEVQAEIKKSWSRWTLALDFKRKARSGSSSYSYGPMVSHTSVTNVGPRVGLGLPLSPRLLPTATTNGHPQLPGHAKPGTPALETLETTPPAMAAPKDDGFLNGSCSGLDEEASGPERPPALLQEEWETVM

Test [5] is described as follows: qHTS of pediatric cancer cell lines to identify multiple opportunities for drug repurposing: Primary screen for SK-N-MC cells (AID 1347093). Further: potency means the concentration at half of the fitted maximal effect. The procedure, abridged:
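Metabolically active cells were quantified by ATP-dependent luminescence (CellTiter-Glo, 15 min at room temperature) following 48 h treatment. Cells had been plated at 500-1,000 per well and settled for 5 h beforehand.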

A short description of test [6]: qHTS of pediatric cancer cell lines to identify multiple opportunities for drug repurposing: Primary screen for BT-37 cells (AID 1347094). Further: series mostly up to about 57 µM. The procedure, abridged:
(§1)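 Cells seeded at 500-1,000 cells/well in growth media, rested 5 hours at 37 degrees C, 5% CO2, then dosed; MIPE compounds at 11-point (from 0.78 nM) and NPC at 8-point (from 0.59 nM) final concentrations. Viability by CellTiter-Glo luminescence after 48 hours.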

The nature of test [7]: qHTS of pediatric cancer cell lines to identify multiple opportunities for drug repurposing: Primary screen for NB-EBc1 cells (AID 1347095). Further: potency means the concentration at half of the fitted maximal effect. The procedure, abridged: as §1
Test [8] is described as follows: qHTS of pediatric cancer cell lines to identify multiple opportunities for drug repurposing: Primary screen for U-2 OS cells (AID 1347096). Further: nearly all actives have a fitted effect of over 50% in size. The procedure, abridged:
(§2)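 Viability after 48 h compound treatment at 37C, 500-1,000 cells/well, read as ATP luminescence with CellTiter-Glo. Primary screens used 11-point (MIPE, 0.78 nM-46 µM) or 8-point (NPC, 0.59 nM-46 µM) final concentrations; follow-up screens used 11-point dilutions.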

The nature of test [9]: qHTS of pediatric cancer cell lines to identify multiple opportunities for drug repurposing: Primary screen for Saos-2 cells (AID 1347097). Further: nearly all actives have a fitted effect of over 40% in size. A digest of the protocol: as §1
The nature of test [10]: qHTS of pediatric cancer cell lines to identify multiple opportunities for drug repurposing: Primary screen for SK-N-SH cells (AID 1347098).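 Further: DMSO served as neutral control and bortezomib at 2.3 µM as positive control; nearly all actives have a fitted effect of over 65% in size.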 The procedure, abridged:
(§3)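 Cells (500-1,000/well) rested 5 h, then received compounds for 48 h; metabolically active cells were measured by CellTiter-Glo luminescence. Final concentrations spanned up to 46 µM (MIPE, 11-point) or 0.59 nM-46 µM (NPC, 8-point) in primary screens, 11-point in follow-ups.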

A short description of test [11]: qHTS of pediatric cancer cell lines to identify multiple opportunities for drug repurposing: Primary screen for Rh18 cells (AID 1347102). Further: nearly all actives have a fitted effect of over 65% in size. The procedure, abridged:
as §2

Test [12] is described as follows: qHTS of pediatric cancer cell lines to identify multiple opportunities for drug repurposing: Primary screen for RD cells (AID 1347104). Further: nearly all actives have a fitted effect of over 55% in size. A digest of the protocol:
as §1

Test [13] can be described thus: qHTS of pediatric cancer cell lines to identify multiple opportunities for drug repurposing: Primary screen for TC32 cells (AID 1347089). Further: nearly all actives have a fitted effect of over 60% in size. A digest of the protocol: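 TC32 cells, 500-1,000/well in growth medium, compound-treated 48 h at 37 °C; viability from CellTiter-Glo luminescence. Primary screen: MIPE 11-point (0.78 nM–46 µM final), NPC 8-point (0.59 nM–46 µM final); confirmatory at 11-point dilutions.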

The nature of test [14]: qHTS of pediatric cancer cell lines to identify multiple opportunities for drug repurposing: Primary screen for DAOY cells (AID 1347090). Further: series mostly up to about 46 µM; nearly all actives have a fitted effect of over 55% in size. A digest of the protocol: (§4)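 Viability measured as metabolically active cells via CellTiter-Glo luminescence following 48 hours of compound exposure, 11-point dilutions in confirmatory testing. 500-1,000 cells/well plated 5 hours before dosing; controls were DMSO and 2.3 µM bortezomib.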

The nature of test [15]: qHTS of pediatric cancer cell lines to identify multiple opportunities for drug repurposing: Primary screen for SJ-GBM2 cells (AID 1347091). The procedure, abridged:
as §4

Test [16] can be described thus: qHTS of pediatric cancer cell lines to identify multiple opportunities for drug repurposing: Primary screen for A673 cells (AID 1347092). Further: nearly all actives have a fitted effect of over 45% in size. A digest of the protocol: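 A673 cells (500-1,000 cells/well) were treated 48 hours at 37 degrees C with compounds at 11-point (0.78 nM to 46 µM) or 8-point (0.59 nM to 46 µM) dilutions. Viability read by CellTiter-Glo luminescence; concentration-response curves fitted.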

A short description of test [17]: qHTS of pediatric cancer cell lines to identify multiple opportunities for drug repurposing: Primary screen for NB1643 cells (AID 1347099). Further: nearly all actives have a fitted effect of over 50% in size. A digest of the protocol:
as §1

The nature of test [18]: qHTS of pediatric cancer cell lines to identify multiple opportunities for drug repurposing: Primary screen for LAN-5 cells (AID 1347100). The procedure, abridged:
as §2

Test [19] can be described thus: qHTS of pediatric cancer cell lines to identify multiple opportunities for drug repurposing: Primary screen for BT-12 cells (AID 1347101). Further: nearly all actives have a fitted effect of over 25% in size. A digest of the protocol:
as §3

Test [20] can be described thus: qHTS of pediatric cancer cell lines to identify multiple opportunities for drug repurposing: Primary screen for OHS-50 cells (AID 1347103). Further: nearly all actives have a fitted effect of over 40% in size. The procedure, abridged:
as §3

T1 sequence (P78324 whole entry, looked up, the tested form may be a part): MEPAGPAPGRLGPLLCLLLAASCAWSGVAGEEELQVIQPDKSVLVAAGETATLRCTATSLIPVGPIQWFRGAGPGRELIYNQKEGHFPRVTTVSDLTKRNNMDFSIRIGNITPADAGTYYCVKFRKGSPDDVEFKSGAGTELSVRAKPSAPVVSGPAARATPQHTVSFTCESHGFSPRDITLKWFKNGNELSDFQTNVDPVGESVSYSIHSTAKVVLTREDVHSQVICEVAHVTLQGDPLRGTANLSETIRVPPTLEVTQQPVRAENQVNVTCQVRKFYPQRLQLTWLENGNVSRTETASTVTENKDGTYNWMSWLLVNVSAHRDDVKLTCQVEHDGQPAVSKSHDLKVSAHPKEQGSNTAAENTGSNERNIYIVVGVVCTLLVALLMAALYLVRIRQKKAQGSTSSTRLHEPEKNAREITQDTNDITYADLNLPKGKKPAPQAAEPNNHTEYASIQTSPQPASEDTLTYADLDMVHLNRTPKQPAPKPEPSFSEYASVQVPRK
T1 sequence (Q08722 whole entry, looked up, the tested form may be a part): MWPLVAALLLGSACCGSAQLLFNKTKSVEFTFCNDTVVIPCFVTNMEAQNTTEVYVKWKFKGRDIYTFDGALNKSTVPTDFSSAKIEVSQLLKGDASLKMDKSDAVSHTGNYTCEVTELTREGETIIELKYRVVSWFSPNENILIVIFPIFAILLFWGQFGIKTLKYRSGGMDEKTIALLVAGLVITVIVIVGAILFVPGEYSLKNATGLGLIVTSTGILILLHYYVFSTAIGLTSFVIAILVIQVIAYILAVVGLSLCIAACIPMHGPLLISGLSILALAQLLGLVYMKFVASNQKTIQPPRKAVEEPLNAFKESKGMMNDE

Turning to `COc1cc2c(cc1O)CC[C@@H]1[C@@H]2CC[C@]2(C)[C@@H](O)CC[C@@H]12`, the Potency entry in test [1] and in test [3] was “inactive” in each case. The outcome in test [2] and in test [4] was inactive.
Take `Oc1ccc(O)cc1`: the Potency entry in test [1], in test [3], in test [6], in [8], in test [9] and in test [10] was “inactive” throughout. Besides, the Potency entry in test [11] and in test [12] was “inactive” throughout. Besides, the outcome in test [2] and in [4] was inactive. Also, the figures for the Potency in test [5] and in test [7] were 26.6 µM (active) and 6.68 µM (active), respectively.
For the molecule `N[C@@H](Cc1cnc[nH]1)C(=O)O`, the Potency entry in test [1] is “inactive”. Also, the outcome in [2] and in test [4] was inactive. The Potency in test [3] is 13.1 µM (active).
For `C[C@]12C=CC(=O)C=C1[C@@H](F)C[C@@H]1[C@@H]2[C@@H](O)C[C@@]2(C)[C@H]1CC[C@]2(O)C(=O)CO`, the Potency result in test [1], in test [13], in [14], in test [15], in test [16] and in [5] was “inactive” throughout. For the same molecule, the Potency result in test [6], in [7], in [8], in test [9], in test [10] and in test [17] was “inactive” in each case. Besides, the Potency entry in test [18], in test [19], in [11], in test [20] and in test [12] was “inactive” in each case.
For `Cc1ccc(Nc2c(F)cccc2Cl)c(CC(=O)O)c1`, the Potency entry in test [1], in [13], in [14], in test [15], in test [16] and in test [5] was “inactive” in each case. The Potency entry in test [6], in test [7], in test [8], in test [9], in test [10] and in test [17] was “inactive” each time. For the same molecule, the Potency result in test [18], in test [19], in [11] and in test [20] was “inactive” each time.
As to `N[C@H](CO)C(=O)O`, the Potency result in test [1] and in [3] was “inactive” throughout. Besides, the result in test [2] and in test [4] was inactive.
On to `CC1(C)CCC(NC(=O)[C@@H](N)CCC(=O)O)CC1`, for which the Potency result in test [1] and in [3] was “inactive” throughout. In addition, the result in test [2] and in [4] was inactive.
As to `Nc1nc2ncc(CNc3ccc(C(=O)N[C@@H](CCC(=O)O)C(=O)O)cc3)nc2c(=O)[nH]1`, the Potency result in test [1], in [13], in [14], in test [15], in test [16] and in test [5] was “inactive” throughout. For the same molecule, the Potency entry in test [6], in test [7], in [8], in [9], in test [10] and in test [17] was “inactive” each time. The Potency result in [18], in test [19], in test [11] and in test [20] was “inactive” each time.
Turning to `CN1C2CCC1CC(OC(=O)c1c[nH]c3ccccc13)C2` (stereo not drawn), the Potency entry in test [1] and in test [3] was “inactive” in each case. Also, the outcome in [2] and in test [4] was inactive.
As to `C[C@@H]1C[C@H]2[C@@H]3CCC4=CC(=O)C=C[C@]4(C)[C@@]3(F)[C@@H](O)C[C@]2(C)[C@H]1C(=O)CO`, the Potency result in [1], in test [13], in [14], in [15], in test [16] and in test [5] was “inactive” in each case. Further, the Potency entry in test [6], in test [7], in [8], in test [9], in [10] and in test [17] was “inactive” each time. The Potency result in test [18], in test [19] and in [11] was “inactive” throughout.
Turning to `O=C1CCC(c2ccc(-n3ccnc3)cc2)=NN1`, the Potency entry in test [1] and in test [3] was “inactive” throughout. Also, the outcome in test [2] and in [4] was inactive.
For the molecule `Nc1cc(Cl)c(NC2=NCCN2)c(Cl)c1`, the Potency result in test [1] and in test [3] was “inactive” each time. Also, the outcome in test [2] and in test [4] was inactive.
On to `C[N+]1(CCCCC[N+]2(C)CCCC2)CCCC1`, for which the Potency result in test [1] and in test [3] was “inactive” throughout. Further, the outcome in test [2] and in test [4] was inactive.
